# Measurements from PubChem BioAssay AID588848 (Broad Institute, 2011).
# Entries with a potency or affinity are not part of this list. Inconclusive results are not listed. The source made the active and inactive calls.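 Rule for the calls: active = fitted half-maximal inhibiting dose no more than ten times the top valid dose tested; inconclusive = flat activity from -30 to -70%, or unreliable curve fit; inactive = the rest.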
# Target: CAAX prenyl protease 2 (Homo sapiens) (UniProt Q9Y256)
# Experiment: inhibition of Ras-converting CAAX endoprotease – biochemical, plate reader, dry powder samples, dose response (AID 588848)
# Sequence of CAAX prenyl protease 2 (Homo sapiens) (Q9Y256 whole entry, looked up): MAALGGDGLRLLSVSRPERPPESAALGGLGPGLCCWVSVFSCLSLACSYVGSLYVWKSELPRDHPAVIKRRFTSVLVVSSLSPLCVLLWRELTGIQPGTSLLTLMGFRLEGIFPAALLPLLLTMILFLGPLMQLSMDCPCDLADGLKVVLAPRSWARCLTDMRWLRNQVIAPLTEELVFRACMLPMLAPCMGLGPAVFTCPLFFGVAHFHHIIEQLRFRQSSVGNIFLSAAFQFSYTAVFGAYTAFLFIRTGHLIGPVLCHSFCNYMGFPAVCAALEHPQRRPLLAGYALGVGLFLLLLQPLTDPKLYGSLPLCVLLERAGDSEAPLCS
row,Compound,outcome
1,Nc1nonc1-n1nnc(C(=O)N/N=C/c2cccc(Cl)c2)c1CSc1ccc(Cl)cc1,inactive
2,COc1ccc(-n2c(SCc3ccc([N+](=O)[O-])cc3)nnc2-c2ccc(C)cc2)cc1,inactive
3,CCOc1cccc(-c2c(C(=O)N/N=C/c3cccs3)nnn2-c2nonc2N)c1,inactive
4,Cc1ccc(SCc2c(C(=O)N/N=C/c3ccccc3)nnn2-c2nonc2N)cc1,inactive
5,Cc1cccc(-c2nnc(SCc3ccc(C#N)cc3)n2Cc2ccco2)c1,inactive
6,Cc1cc(N2CCN(C(c3ccccc3)c3ccccc3)CC2)n2ncnc2n1,inactive
7,CCCOc1ccc(-c2c(C(=O)N/N=C/c3cccs3)nnn2-c2nonc2N)cc1,inactive
8,Cc1ccc(NC(=O)CCc2ccc(S(=O)(=O)NC3CCCCC3)cc2)cc1,inactive
9,CC(C)c1c(C(=O)N/N=C/c2cccc3ccccc23)nnn1-c1nonc1N,inactive
10,CN(C(=O)COC(=O)c1cn(-c2ccccc2)nc1-c1ccccc1)C1CCS(=O)(=O)C1 (stereo not given),inactive
